Structures are written as SMILES. Compounds without any hit were thinned out: in the full panel of roughly 83,000, 20% have a hit.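 A percent growth of 40 corresponds to 60% growth inhibition; 0 means no net growth; -100 means all cells died. Active threshold: below 10.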 Calls of active or inactive are those of the source.

For the experiment, the system named is HS 578T breast. Briefly: NCI-60 one-dose screen, 48 h (100 = growth as untreated, 0 = no growth, -100 = all killed). The following applies: 10 µM unless noted.
Take `CCN(CC)CCN1C(=O)c2cccc3c(/C=C/CN4C(=O)c5cccc6cccc(c56)C4=O)ccc(c23)C1=O`: the growth is 84.8% (inactive).

For the compound `CCN1CCN(C(=O)[C@]23CC[C@@H](C)[C@H](C)[C@@H]2C2=CC[C@@H]4[C@@]5(C)C/C(=C/c6cccnc6)C(=O)C(C)(C)[C@@H]5CC[C@@]4(C)[C@]2(C)CC3)CC1`, the growth is 25.2% (inactive).

On to `COc1ccc(C2CC(c3cc(OC)c(OC)c(OC)c3)=NO2)cc1OCCCCOc1cc2c(cc1OC)C(=O)N1CCC[C@H]1C=N2` (some centres undefined), for which the growth was 0.334% (active).

`Cn1c(=O)c2[nH]c(SCC(=O)Nc3ccc(C(=O)/C=C/c4ccccc4Cl)cc3)nc2n(C)c1=O`: the growth is 95.5% (inactive).

For `CC1(C)N=C(N)N=C(N)N1c1cccc(CCc2ccccc2)c1`, the growth was 70.4% (inactive).

Consider `O=C1c2ccccc2C(=O)c2c1c(C(=O)NCc1ccccc1)c1ccccn21`, for which the growth was 97.9% (inactive).

In the case of `CC1C(/C=N/NC(N)=S)C(C#N)(C#N)C1(C#N)C#N` (centres undefined), the growth was 91.7% (inactive).

Turning to `NS(=O)(=O)c1ccc(-c2cc(-c3nnc(SCC(=O)Nc4ccc(C(=O)/C=C/c5ccc(Cl)cc5)cc4)n3-c3ccccc3)c3ccccc3n2)cc1`, the growth is 84.3% (inactive).

With `CC1(C)CC[C@]2(C(=O)N[C@H](CO)Cc3ccccc3)CC[C@]3(C)C(=CC[C@@H]4[C@@]5(C)CCCNC(C)(C)[C@@H]5CC[C@]43C)[C@@H]2C1`, the growth is 85.6% (inactive).

Regarding `CCCCNc1cc(-c2cn[nH]c2-c2cc(C)cc(OC)c2)nc(-c2cccnc2)n1`, the growth was 97.6% (inactive).

As to `C/C(=N\O)[C@@H]1CC[C@]2(CO)CC[C@]3(C)[C@H](CC[C@@H]4[C@@]5(C)CCCNC(C)(C)[C@@H]5CC[C@]43C)[C@@H]12`, the growth is 84.3% (inactive).

Regarding `CN(C)CCCC1(c2ccc(F)cc2)OCc2cc(-c3cc4ccccc4s3)ccc21` (centres undefined), the growth was 27.2% (inactive).

Take `C=C(C)[C@@H]1CCC[C@]2(C(=O)O)CC[C@]3(C)[C@@H](CC[C@@H]4[C@@]5(C)C/C(=C/c6ccncc6)C(=O)C(C)(C)[C@@H]5CC[C@]43C)[C@@H]12`: the growth is 53% (inactive).

As to `C=Cc1cnc(Nc2ccc(OC)cc2)nc1NCCCNC(=O)C1CCC1`, the growth was 18.7% (inactive).

On to `Cc1ccc(CNc2ccc3nc(CCC(C)C)[nH]c3c2)cc1`, for which the growth was 96.3% (inactive).

In the case of `O=c1ccc(=O)n(-c2nc(-c3ccc([N+](=O)[O-])cc3)cs2)[nH]1`, the growth is 98.8% (inactive).

As to `CC(=O)OC(c1ccccc1)C1CCOC1=O` (centres undefined), the growth is 111% (inactive).

`Cc1ccc(-c2csc(N(C(=O)N3CCN(c4cc5c(cc4F)c(=O)c(C(=O)O)cn5C4CC4)CC3)c3ccccc3)n2)cc1`: the growth is 33.5% (inactive).

Turning to `CCN1CCN(CC(=O)Nc2nc3ccc(NCc4ccc(F)cc4)cc3s2)CC1`, the growth is 92.9% (inactive).

On to `CCOC(=O)c1c(C)nc2c(c1N)CC(=O)N2Cc1ccc(OC)cc1`, for which the growth was 29.4% (inactive).

With `CCNC(=O)Oc1ccc(/C(=C(/C)Cc2ccc(OC)cc2)c2ccc(OCCN3CCCCC3)cc2)cc1`, the growth is 64.5% (inactive).

Turning to `C=C(C)[C@@H]1CCC[C@]2(C(=O)N3CCN(C)CC3)CC[C@]3(C)[C@@H](CC[C@@H]4[C@@]5(C)CC/C(=N\NC(=O)c6ccncc6)C(C)(C)[C@@H]5CC[C@]43C)[C@@H]12`, the growth was 103% (inactive).

For `CCCCCCCCCCCCCOC(=O)c1c(C)[nH]c(/C=C2\N=C(c3ccc[nH]3)C=C2OC)c1C`, the growth was 18% (inactive).

As to `COc1cccc(/C=C/C(=O)c2cccc(Nc3nc(Nc4ccccc4)nc(Nc4ccccc4)n3)c2)c1`, the growth was 81.5% (inactive).

Consider `O=C(C1CCCCC1)[C@@H]1[C@]2(C(=O)NC3CCCCC32)[C@@H]2CCCN2[C@@]12C(=O)NC1CCC(Cl)CC12` (some centres undefined), for which the growth was -43.6% [100 µM] (active).

For the compound `N#C/C(=C\c1ccc(-c2cccc(C(F)(F)F)c2)o1)c1ccccc1`, the growth was 86.7% (inactive).

On to `COc1cc(C(=O)n2nc(N3CCOCC3)c3cc(-n4cccc4)ccc32)cc(OC)c1OC`, for which the growth is 68.5% (inactive).

On to `COC(=O)c1c2c(c(C)[n+]([O-])c1C)C(=O)C(NCc1ccc(OC)cc1)=CC2=O`, for which the growth is 84.8% (inactive).

`CC1=C(CCC(C)NCc2ccc(OCCCN3CCCCC3)cc2)C(C)(C)CCC1` (centres undefined): the growth was -52.9% (active).

Regarding `CN1CCN(CCCOc2cccc3nc(Nc4ccc(F)c(F)c4)ccc23)CC1`, the growth was 16.8% (inactive).

For the compound `CC1(C)CC[C@]23CC[C@]4(C)[C@H](CC[C@@H]5[C@@]6(C)C/C(=C/c7ccncc7)C(=O)C(C)(C)[C@@H]6CC[C@]54C)[C@H]2[C@H]1OC3`, the growth was 84.9% (inactive).

As for `C/C(Cc1ccc(Cl)cc1)=C(\c1ccc(OCCCN(C)C)cc1)c1ccc(OC(=O)Cc2ccccc2)cc1`, the growth was 105% (inactive).

Consider `COc1ccc(C(=O)/C=C/c2ccc(N3CCCCC3)cc2)cc1OC`, for which the growth is 103% (inactive).

For `O=C1Nc2c(C(=O)O)cccc2/C1=N/c1n[nH]c(=S)s1`, the growth was 87% (inactive).

Consider `COC(=O)N1CC(Oc2ccccn2)C2CC1c1ccccc1O2` (centres undefined), for which the growth is 86% (inactive).

As to `CN(CCCNC(=O)Cc1ccc2ccc3cccc4ccc1c2c34)CCCNc1cc(-c2ccc3ccccc3c2)nc2ccccc12`, the growth is -32% (active).

For the compound `CCOC(=O)C(=Cc1ccc(-c2ccccc2)cc1)C(=O)OCC`, the growth was 39.7% (inactive).

For the compound `COc1ccc(C(O)c2cc3c(N)c(C(=O)Nc4cccc(Cl)c4C)sc3nc2C)cc1` (centres undefined), the growth was 13.6% (inactive).

`Oc1ccc(/C=C/c2ccc(O)cc2)cc1`: the growth was 61.3% (inactive).

The values are drawn from PubChem BioAssay (NCI).
